From PubChem BioAssay AID2796 (The Scripps Research Institute Molecular Screening Center, 2010)
Screen size: about 320,000 compounds; about 8,000 (2.5%) were called active. Cut-off read from the data, not from the text of the source: active = activation above about 47%; inactive = the rest. Shown is part of a subset that was picked to be rich in actives.

These compounds were tested against Aryl hydrocarbon receptor (Homo sapiens) (UniProt P35869) (assay: AHR activators, primary screen, cell-based, luminescence, luciferase reporter, human (AID 2796;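 note: 0% = vehicle wells and 100% = reference agonist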)). Settings: AHR-responsive luciferase reporter cells, at 5 µM, stronger effect = higher value.
Chain of Aryl hydrocarbon receptor (Homo sapiens) (P35869 whole entry, looked up): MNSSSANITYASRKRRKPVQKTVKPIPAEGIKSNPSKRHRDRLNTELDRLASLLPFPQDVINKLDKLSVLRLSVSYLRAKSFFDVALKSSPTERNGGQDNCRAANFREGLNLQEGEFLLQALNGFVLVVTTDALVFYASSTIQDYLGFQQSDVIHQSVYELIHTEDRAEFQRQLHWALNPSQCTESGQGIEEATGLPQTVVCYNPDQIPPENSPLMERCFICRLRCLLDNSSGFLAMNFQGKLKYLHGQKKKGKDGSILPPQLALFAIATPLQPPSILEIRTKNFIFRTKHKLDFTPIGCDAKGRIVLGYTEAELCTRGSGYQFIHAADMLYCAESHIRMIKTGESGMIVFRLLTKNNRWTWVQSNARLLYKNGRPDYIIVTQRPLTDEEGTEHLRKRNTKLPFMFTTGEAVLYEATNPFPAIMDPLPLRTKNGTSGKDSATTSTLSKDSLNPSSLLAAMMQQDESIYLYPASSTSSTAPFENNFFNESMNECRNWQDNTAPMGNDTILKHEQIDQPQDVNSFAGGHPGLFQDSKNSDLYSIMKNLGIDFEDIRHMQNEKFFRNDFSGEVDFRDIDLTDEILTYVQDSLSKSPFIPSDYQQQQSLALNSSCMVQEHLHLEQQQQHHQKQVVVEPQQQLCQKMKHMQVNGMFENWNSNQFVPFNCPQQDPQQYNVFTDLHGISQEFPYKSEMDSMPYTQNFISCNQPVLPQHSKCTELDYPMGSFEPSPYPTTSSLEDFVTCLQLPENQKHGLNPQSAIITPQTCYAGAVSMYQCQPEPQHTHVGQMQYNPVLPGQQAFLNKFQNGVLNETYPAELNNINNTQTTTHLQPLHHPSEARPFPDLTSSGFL

activation, active:
C=CCNc1nc(Nc2ccc(Cl)cc2)nc(OC)n1 52.8%
COc1ccc(OC)c(-c2csc(-c3cccs3)n2)c1 121%
O=C(CC1Nc2ccccc2NC1=O)Nc1ccccc1NC(=O)CC1Nc2ccccc2NC1=O (stereo unspecified) 47.5%
Clc1ccc(Nc2ccc3ccccc3n2)cc1 73.6%
Cc1ccnc(NC(=O)c2ccc(Cl)c([N+](=O)[O-])c2)c1 104%
Cc1ccc(NC(=O)c2sc3nc(N)c(C#N)cc3c2N)cc1 115%
O=C(Nc1cccnc1)c1ccc2c(c1)OCO2 51.4%
Cn1c(C(=O)NCCc2ccsc2)cc2c(=O)n(C)c3ccccc3c21 86.4%
Cc1cccc(N=Nc2c(O)[nH]c3ccc(F)cc23)c1 93%
COc1ccc(/C=C(\C#N)c2c[nH]c3ccccc23)cc1 53.6%
Cc1cc(Nc2ccc(Br)cc2)nc2ccccc12 54.1%
CCn1c2ccccc2c2cc(NC(=O)C/C(C)=N/NC(=O)c3ccccc3N)ccc21 95.2%

activation, inactive:
COc1cc(OC)c(NS(=O)(=O)c2cn(C)cn2)cc1Cl -0.48%
c1ccc(-c2csc(N3CCc4ccccc4C3)n2)cc1 14.7%
O=S(=O)(NCc1ccccc1Br)c1ccccc1Br -0.52%
CC1(C)C(C=C(Cl)Cl)C1C(=O)NC(O)C(=O)c1ccccc1 (stereo unspecified) -1.26%
Cc1ccccc1N1C(=O)C(Oc2ccc(Cl)cc2)C1CNCC1CCCO1 (stereo unspecified) -0.77%
Clc1ccc(Cl)c(Oc2ccc(Oc3nc(Cl)ccc3Cl)cc2)n1 -1.7%
Cc1nonc1NC(=O)c1oc2ccccc2c1C 12.5%
CC(C)C(=O)Nc1ccc2oc(=O)ccc2c1 1.62%
O=C(CCNS(=O)(=O)c1ccccc1)NCCSc1ccc(Br)cc1 -0.18%
O=S(=O)(Nc1ccc(Oc2ncccn2)c(Cl)c1)c1ccc(F)cc1 -0.48%
O=C1NC(c2ccccc2)CCC1(Cl)Cl (stereo unspecified) 0.32%
COc1ccc2c(c1OC)C(=O)OC2Nc1nc(-c2ccccc2)cs1 (stereo unspecified) -5.46%
Cc1noc(C)c1CSCC(=O)Nc1ccc(Br)cc1Cl -1.92%
CCOC(=O)C1CCN(C(=O)COc2cccc3ccccc23)CC1 6.85%
COc1cccc(-c2nnc(SCCOc3ccc4c(C)cc(=O)oc4c3)o2)c1 -2.36%
Cn1c2ccccc2n2c(=O)c(=O)n(CC(=O)c3ccc(F)cc3)nc12 0.34%
CCOC(=O)c1cc2ccccc2n1CC(=O)c1ccccc1 24%
Cc1c(C(=O)NC(=S)NCc2cccnc2)oc2ccccc12 6.27%
Cc1cccc(NC(=O)/C=C/c2ccc3c(c2)OCO3)n1 -3.06%
CCOC(=O)c1ccc(NC(=O)c2cc(=O)[nH]c3ccccc23)cc1 -0.98%
OC(COc1ccc(CN2CCSCC2)cc1)CN1CCCCC1 (stereo unspecified) -1.38%
CC(=O)Nc1ccc(NC(=O)CCCNC(=O)c2ccc(Cl)cc2)cc1 1.47%
Cc1ccc(Br)c(NS(=O)(=O)c2cccc(C(=O)N3CCNC(=O)C3)c2)c1 1.33%
CC1C(=O)Nc2ccccc2N1C(=O)c1ccc(F)cc1F (stereo unspecified) 3.47%
COc1ccc(S(=O)(=O)N2CCCCC2)cc1NC(=O)COc1ccccc1 -0.98%
CCN(c1ccccc1)S(=O)(=O)c1ccc2[nH]c(=O)[nH]c2c1 7.41%
CCCc1cc(=O)[nH]c(SCC(=O)N2C(C)CCCC2C)n1 (stereo unspecified) 0.47%
Cc1cccc(NC(=O)c2cccnc2Cl)n1 -1.7%
O=C(Nc1cc(C(F)(F)F)ccc1Cl)C(=O)N1CCCCC1 4.43%
O=C(Nc1ccncc1)c1cc2ccccc2o1 0.11%
O=C(CCl)Nc1cccc(CP(=O)(c2ccccc2)c2ccccc2)c1 -0.56%
NC(=O)C1CCN(C(=O)COc2ccc3c4c(c(=O)oc3c2)CCC4)CC1 -1.05%
O=C(CCCN1C(=O)CSc2ncccc21)N1CCN(c2cccc(C(F)(F)F)c2)CC1 1.24%
CCc1ccc(NC(=O)CS(=O)CC(=O)N2CCN(c3ccccc3F)CC2)cc1 (stereo unspecified) -1.39%
CCOCCn1c(-c2ccccc2)nc2ccccc21 -0.77%
Cc1cccc(N2CCN(C(=O)/C=C/c3ccco3)CC2)c1C 2.32%
CCCCn1nc(C(=O)Nc2cccc(C(=O)NC3CC3)c2)c2ccccc2c1=O -0.03%
CC1Cc2ccccc2N1CC(=O)Nc1ccc(S(N)(=O)=O)cc1 (stereo unspecified) 3.1%
FC(F)(F)C1CCCN(c2nsc3ccccc23)C1 (stereo unspecified) 16.6%
O=C1CC2(CCCC2)C(=O)N1CN1CCN(S(=O)(=O)c2ccc(F)cc2F)CC1 1.21%
Cc1c(NC(=O)c2coc(=O)c(Br)c2)c(=O)n(-c2ccccc2)n1C 0.64%
CCOC(=O)N1CCN(C(=O)c2ccccc2SCC(=O)NCC2CCCCC2)CC1 1.83%
COC(=O)C1=C(C)N(C(C)c2ccccc2)C(=O)/C1=C\c1ccco1 (stereo unspecified) 1.2%
CSCCC(NC(=O)COc1ccccc1)C(=O)N(C)CC(=O)Nc1ccc(C)cc1 (stereo unspecified) 1.75%
Cc1cc(C(=O)Nc2nnc(C3CC3)s2)c(C)s1 23.6%
COc1cc(/C=C/C(=O)OCC(=O)NC2CC2)cc(OC)c1OC 1.12%
CC(C)C(NC(=O)OCc1ccccc1)C(=O)OCC(=O)N1C(C)CCCC1C (stereo unspecified) 2.02%
c1ccc(-n2nnnc2-c2cccnc2)cc1 36.3%
COC(=O)c1ccc([C@@H](O)[C@H](C)C(=O)CC(=O)OC(C)(C)C)cc1 1.52%
Clc1ccccc1SCc1nc2ccccc2[nH]1 -2.01%
Cc1ccc(C(=O)NNc2ncnc3ccccc23)cc1 19.4%
O=C(NNC(=O)c1cc2c(s1)CCCC2)c1ccccc1 4.72%
COc1ccc(NS(=O)(=O)c2cc(NC(=O)c3ccc(S(=O)(=O)N(C)C)cc3)ccc2N2CCOCC2)cc1 0.52%
CC1CN(c2nc(-c3ccccc3)nnc2-c2ccccc2)CC(C)O1 (stereo unspecified) 10.3%
